EP2 mod: modulates human prostaglandin E2 receptor EP2 signaling. P43116. induction, % at 25 µM. EP2-expressing cells, cAMP HTRF FRET, PGE2 co-stimulation. AID 940. 260,000 tested, 0.83% active;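 active = compounds whose cAMP rise, as percent of the full-agonist control response, exceeds 60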;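 also: rat C6 glioma line stably carrying human EP2 under a CMV promoter; the protocol text gives 20 µM as final concentration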
Target sequence (P43116 whole entry, looked up): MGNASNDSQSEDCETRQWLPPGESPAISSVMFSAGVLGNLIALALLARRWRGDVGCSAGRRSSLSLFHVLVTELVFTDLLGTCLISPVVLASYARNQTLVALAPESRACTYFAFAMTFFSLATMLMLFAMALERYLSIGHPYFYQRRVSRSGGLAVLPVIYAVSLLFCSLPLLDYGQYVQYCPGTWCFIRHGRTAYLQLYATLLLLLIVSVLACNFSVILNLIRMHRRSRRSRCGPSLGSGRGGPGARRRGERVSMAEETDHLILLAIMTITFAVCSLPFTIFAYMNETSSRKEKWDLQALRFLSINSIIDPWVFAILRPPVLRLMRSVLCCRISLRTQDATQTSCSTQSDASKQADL
CHT PAM: allosteric activators of human choline transporter CHT; CHT-expressing cells, membrane potential dye, choline EC20; stronger effect = higher value; LV-AA mutant CHT in HEK293 cells; B-score at 10 µM; 310,000 tested, 0.49% active; AID 488977;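 active = initial fluorescence not abnormally high and integrated response B-score, plate-corrected, over 3 SD above library mean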
PGE2 EP2 inh: inhibitors of human EP2 prostaglandin E2 receptor; P43116; C6 glioma cells expressing human EP2, cAMP TR-FRET; cells stimulated with saturating PGE2; inhibition, % at 25 µM; 260,000 tested, 0.52% active; AID 1422;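 active = percent inhibition above 40 after rounding to a whole number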;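 also: rat C6 glioma host cells with rolipram phosphodiesterase inhibitor present; the protocol text gives 20 µM as final concentration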
CHT block: inhibitors of human choline transporter CHT. CHT-expressing cells, membrane potential dye, choline response; stronger effect = lower value. B-score at 10 µM. AID 488975. Q9GZV3. 310,000 tested, 0.86% active;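 active = B-score over 3 SD under the library average, and starting fluorescence ratio not unusually high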;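 also: choline stimulus applied at its EC90 after an EC20 pre-addition; B-score computed on integrated fluorescence ratio after choline addition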
CHT act confirm: human CHT activation, confirmatory screen; CHT-expressing cells, membrane potential dye fluorescence (FDSS); % of choline EC20–EC90 response window; HEK293 expressing CHT LV-AA mutant; choline added at its EC20; shares compounds with CHT PAM; activation, % at 10 µM; 2,500 tested, 91% active; AID 504833;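 active = primary screen active, with duplicate mean activation above negative control mean plus 3 SD, cut at about 11% in these data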
HEK293 MP dye: activity in parental HEK293 cells lacking CHT; shares compounds with CHT PAM; membrane potential dye fluorescence (FDSS); measured after EC20 choline addition; ratio readout change at 10 µM, hits read low; 2,500 tested, 62% active;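 active = duplicate-averaged ratio beyond 3 SD from buffer wells, up or down, though filed actives are nearly all decreases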
A number is an active result; 0 = inactive; - = not tested or not shown. Sampled rows, rich in hits. Any-hit rate of the full collection: about 2%.

SMILES	EP2 mod	CHT PAM	PGE2 EP2 inh	CHT block	CHT act confirm	HEK293 MP dye
COc1cccc(C2CNC3(CCCC(C)C3)c3[nH]c4ccccc4c32)c1OC (stereo unspecified)	-	0	-	0	17.8	0
COc1cc(-c2nnc(N(C(=O)C3CCC3)C(C)C)s2)cc(OC)c1OC	0	-	0	-	-	-
COc1ccc(N2CC(C(=O)Nc3ccccc3C(C)(C)C)CC2=O)cc1 (stereo unspecified)	0	-	0	-	-	-
O=C(Nc1ncnc2sc3c(c12)CCCC3)c1cccs1	0	-	0	-	-	-
c1ccc(-c2nc(NCc3ccco3)c3ccccc3n2)nc1	0	7.02	0	0	41.7	-46.3
N#Cc1nc(COc2ccc(F)cc2)oc1N1CCN(Cc2ccccc2)CC1	0	7.74	-	0	31.4	0
Cc1cc2c(cc1NC(=O)c1cc(-c3c(C)nn(C)c3C)n[nH]1)OCCO2	0	-	0	-	-	-
CC[n+]1ccc(C)c2cc(SC(F)(F)F)ccc21	0	6.95	0	0	33.1	-51.6
COc1ccc(-c2cn(-c3ccc(SC(F)F)cc3)c3[n+]2CCC3)cc1OC	0	6.25	0	0	31.9	-39.4
O=C1c2cccc3cccc(c23)C(=O)N1CCN1CCN(CC(O)COc2ccccc2)CC1 (stereo unspecified)	0	0	0	0	0	0
Cc1cc(C)n2[nH]c(=O)c(N=Nc3cccc(C(F)(F)F)c3)c2n1	0	7.21	0	0	36.7	-73.6
COc1ccc(-c2nnc3ccc(SCC(=O)N4CCCCC4)nn23)cc1OC	0	0	0	0	19.7	0
CC(C)(C)N(NC(=O)c1ccccc1)C(=O)c1cccc(C(=O)N(NC(=O)c2ccccc2)C(C)(C)C)c1	0	8.46	0	0	35.3	0
Cc1csc2c(C#N)c(=O)c3c(n12)CCC3	0	6.6	0	0	49	-41
O=C(c1cccnc1)N1CCN(c2ncc(-c3ccccc3)s2)CC1	0	-	0	-	-	-
CCOC(=O)C1(CCOc2ccccc2)CCN(Cc2cccn2-c2ncccn2)CC1	0	15	0	0	38	0
COc1ccc2[nH]c(=O)c(CN(Cc3ccco3)C(=O)Nc3ccc(F)cc3)cc2c1	0	-	0	-	-	-
COc1c2occc2c(OC)c2c(=O)cc(C)oc12	0	0	0	0	34.3	-38.4
Cc1cc(N2CCOCC2)nc2cc(O)ccc12	0	9.2	0	0	74	-45
CCN(CC)c1ccc(/C=N/NC(=O)c2ccco2)cc1	0	0	0	0	31	0
Cc1nc2sc3c(c2c2nn(CC(=O)NC4CCCC4)c(=O)n12)CCC(C)C3 (stereo unspecified)	0	-	-	-	-	-
Cc1ccnc2nc(C(=O)Nc3nccs3)nn12	0	0	-	0	40.1	0
COc1ccc(OC)c(S(=O)(=O)N2CCN(Cc3ccccc3)CC2)c1	-	0	-	0	-	-
Cc1cccc(N(C(=O)c2csnn2)C(C(=O)NC(C)(C)C)c2ccccn2)c1C (stereo unspecified)	0	-	0	-	-	-
COc1cc(/C=C2\CCn3c2nc2cc(C(=O)O)ccc2c3=O)ccc1OC(F)F	-	0	-	0	26	-32
SMILES	EP2 mod	CHT PAM	PGE2 EP2 inh	CHT block	CHT act confirm	HEK293 MP dye
COc1cccc(C(=O)C2CCCN(Cc3cccn3-c3ccccn3)C2)c1 (stereo unspecified)	0	9.65	0	0	45.7	-25.6
O=C(NC1CCS(=O)(=O)C1)c1ccc(S(=O)(=O)NCC2CCCO2)cc1 (stereo unspecified)	0	0	0	0	-	-
CCN(CC)CCNc1ccnc2cc(Cl)ccc12	0	7.4	0	0	51	-84
O=C(Nc1cccnc1Cl)C1CCCN(c2ncnc3c2nc2n3CCCCC2)C1 (stereo unspecified)	-	0	-	0	-	-
CC(C)C(=O)NC(C)c1nc(-c2cccnc2)n[nH]1 (stereo unspecified)	0	-	0	-	-	-
COc1ccc(-n2nc3ccc(NC(=S)NC(=O)c4cc(OC)c(OC)c(OC)c4)cc3n2)cc1	0	-	0	-	-	-
CCOP(=O)(OCC)C(Nc1cccc(C(F)(F)F)c1)c1ccc(C)cc1 (stereo unspecified)	0	0	0	0	-	-
CCc1cc2c(N3CCN(c4ccccc4)CC3)ncnc2s1	0	0	0	0	16.2	0
C#CCOCCOCCOCCNc1nc(N2CCN(C(=O)[C@H](CCCCN)n3cc([C@@H](N)CC(C)C)nn3)CC2)nc(N2CCN(C(=O)[C@H](CCCCN)n3cc([C@@H](N)CC(C)C)nn3)CC2)n1	0	0	0	0	56	-39
CC1CCCN(C(c2cc3cc4c(cc3[nH]c2=O)OCCO4)c2nnnn2Cc2ccc(F)cc2)C1 (stereo unspecified)	0	-	0	-	-	-
COc1ccc(-c2csc(N)n2)cc1	0	0	0	0	-	-
Cc1ccc(-c2cc(C(=O)N3C(C)CC(C)CC3C)no2)cc1 (stereo unspecified)	0	-	0	-	-	-
COc1ccc(C(=O)NC(=S)Nc2ccc3c(c2)Cc2ccccc2-3)cc1	0	0	0	0	-	-
CCc1nnc(NS(=O)(=O)c2ccc(NC(=O)c3cc(Cl)ccc3[N+](=O)[O-])cc2)s1	-	0	-	0	-	-
COc1ccc(CNCCC(c2ccccc2)c2ccc(OC(C)C)cc2)cc1OC (stereo unspecified)	-	7.51	-	0	0	0
CCOc1ccc(-c2cnc3n2CCC3)cc1	0	0	0	0	50.2	-39.1
Cc1ccc2c(c1)C(c1ccc(O)cc1)(c1ccc(O)cc1)C(=O)N2C	0	6.37	0	0	0	0
Cc1ccc2c(c1)C1(C(=O)N2C)N2CC3(C)CN1CC(C)(C2)C3=O (stereo unspecified)	0	0	-	0	-	-
O=C(N/N=C/c1ccc2cccnc2c1)c1ccco1	0	0	0	0	37	0
Cc1ccccc1CN(C)CC(=O)Nc1ccccc1-c1ccccc1	0	0	0	0	-	-
N=C1C(c2ccc(Br)cc2)=C(O)C2CCc3ccccc3N12 (stereo unspecified)	0	13	0	0	55	-67
COc1ccc(C(CCNCc2ccccc2)c2ccc(F)cc2)cc1 (stereo unspecified)	0	0	0	0	-	-
O=C(NCC(c1ccco1)N1CCCC1)c1ccccc1Sc1ccc(C(F)(F)F)cc1[N+](=O)[O-] (stereo unspecified)	-	0	-	0	26.2	0
CCOc1cccc(C2C(C(=O)c3ccco3)=C(O)C(=O)N2CCN(C)C)c1 (stereo unspecified)	0	-	0	-	-	-
CCCSc1nc2c(cnn2-c2ccc(C)c(C)c2)c(=O)[nH]1	0	0	0	0	-	-
SMILES	EP2 mod	CHT PAM	PGE2 EP2 inh	CHT block	CHT act confirm	HEK293 MP dye
Clc1cccc(-c2nc3nc4ccccc4nc3n2Cc2ccccc2)c1	0	0	0	0	-	-
COc1ccc(N2CCN(c3cc(C)c4ccc(C)cc4n3)CC2)cc1	0	0	0	0	-	-
CCOc1ccc(Nc2nc(NCC3CCCO3)c3ccccc3n2)cc1 (stereo unspecified)	0	0	52.1	0	22.9	-31.2
CCNC(=S)N(Cc1ccc(OC)cc1)Cc1cc2ccc(C)cc2[nH]c1=O	0	-	0	-	-	-
Cc1cc(=O)n(C)c(=O)n1CCCCCCN1CCCC1	0	0	0	0	43.6	-33.7
O=C(CC12CC3CC(CC(C3)C1)C2)OCC(O)CN1CCOCC1 (stereo unspecified)	0	-	0	-	-	-
CC[C@H](Cn1ncc2ccccc2c1=O)NC(=O)Cc1cc(OC)ccc1OC	0	-	-	-	-	-
O=C(Nc1ccccc1F)c1c(O)c2c([nH]c1=O)CCCC2	0	-	0	-	-	-
